Results filed as inconclusive are left out. Values without a mark were called inactive. Calls of active or inactive are those of the source. The call rests on the fitted dose curve.
On the % scale 0 is the no-effect control and ±100 the full control effect; potency means the concentration at half of the fitted maximal effect.

Sequence of Beta-2 adrenergic receptor (Homo sapiens) (P07550 whole entry, looked up): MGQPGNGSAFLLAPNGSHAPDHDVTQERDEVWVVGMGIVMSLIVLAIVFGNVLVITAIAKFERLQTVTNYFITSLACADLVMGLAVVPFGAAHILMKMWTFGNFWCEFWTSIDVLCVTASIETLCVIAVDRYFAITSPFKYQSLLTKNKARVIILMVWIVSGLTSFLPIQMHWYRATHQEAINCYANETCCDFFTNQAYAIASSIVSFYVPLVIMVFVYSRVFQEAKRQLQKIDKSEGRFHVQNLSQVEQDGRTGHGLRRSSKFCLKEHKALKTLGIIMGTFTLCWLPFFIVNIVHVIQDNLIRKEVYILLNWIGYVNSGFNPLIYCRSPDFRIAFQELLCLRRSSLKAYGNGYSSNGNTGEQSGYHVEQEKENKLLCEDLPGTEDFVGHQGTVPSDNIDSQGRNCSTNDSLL

The assay concerns the target Beta-2 adrenergic receptor (Homo sapiens) (UniProt P07550). Kind of assay: Adrenergic beta2 receptor (ADRB2) small molecule antagonists, cell-based qHTS assay (AID 1963592). Further: nearly all actives have a fitted effect of over 50% in size. The note with it: CHO-ADRB2 cells, isoproterenol-stimulated cAMP HTRF ratio, 0.5 h; series mostly up to 92.4 µM; activity change, negative = inhibition: at the top concentration. An excerpt: U.S. Tox21 Program National Center for Advancing Translational Sciences [NCATS] Division of Preclinical Innovation [DPI] U.S. Environmental Protection Agency [EPA] National Institutes of Environmental Health Sciences [NIEHS] National Toxicology Program [NTP] U.S. Food and Drug Administration [FDA] Tox21 Assay Overview: Beta adrenergic receptors (Beta-ARs) belong to the G-protein coupled receptor (GPCR) superfamily, includes three subtypes - beta1, beta2, and beta3. Beta1-AR is the predominant receptor subtype expressed in the heart, and beta2-AR is expressed in the kidney, lung, blood vessel and in the heart, and beta3 is found in the adipocytes. Beta1 and 2 ARs couple to Gs protein and elevate cyclic adenosine mono phosphate (cAMP), which activates protein kinase A and leads to the downstream signaling responsible for the physiological actions. Beta-AR agonists or antagonists are the most prescribed therapeutic agents for heart failure and asthma, and these were one of the first target receptors for the rational drug design. Tox21 10K compound library was screened using the cAMP-Gs dynamic assay (Cisbio Bioassays, Shelton, CT) to identify agonists/antagonists of the Gs-coupled human adrenergic, beta2 receptor (ADRB2) in the CHO-ADRB2 cell line (Codex BioSolutions, Inc. Gaithersburg, MD), which stably over-expresses ADRB2. The principle of cAMP-Gs dynamic assay is based on HTRF technology, which facilitates the fluorescence resonance energy transfer (FRET) between donor Europium cryptate and acceptor d2-labeled cAMP. The cAMP generated within cells competes with the red acceptor, d2-labled cAMP, for binding to the monoclonal anti-cAMP-cryptate (Europium donor). An increase in intracellular cAMP leads to the disruption of FRET signal, and the signal is inversely proportional to the cAMP concentration. Propranolol HCl (Sigma-Aldrich, St. Louis, MO) was used as a positive control in the screening.
Tox21 Assay Protocol Summary: CHO-ADRB2 cells were dispensed at 1,000/well in 4uL assay medium into white/solid 1536-well plates (Greiner Bio-One North America Inc., Monroe, NC) using a Multidrop Combi dispenser (ThermoFisher Scientific, Waltham, MA). The assay plates were incubated at 37C and 5% CO2 for an overnight (18-20hr). Then positive control and test compounds dissolved in DMSO were transferred to the assay plates at 23nL using a Pintool station (Wako, San Diego, CA). Following the compound and positive control transfer, 1uL agonist-stimulation mix containing 1nM Isoproterenol HCl, 100uM IBMX and 25uM Ro-20-1724 was added to each well of the assay plates using BioRAPTR Flying Reagent Dispenser (FRD, Beckman Coulter, Brea, CA). The assay plates were incubated at room temperature for 0.5hr. Then 2.5ul each d2-labled cAMP and anti-cAMP-cryptate solutions were added separately to each well of the assay plates using an FRD and the assay plates were incubated at room temperature for 1hr. The fluorescence signal was measured at two different wavelengths (665nm and 615nm) using an Envision plate reader (Perkin Elmer, Shelton, CT). Data were expressed as the ratio of 665 nm/615 nm.
`Cc1cc(C2CCCCC2)n(O)c(=O)c1`: the “activity change, negative = inhibition” value is 2.3% [at 42.5 µM]. The same measure, in the same setting: with `CC1(C)[C@@H](OC(=O)CCC(=O)O)CC[C@]2(C)[C@H]3C(=O)C=C4[C@@H]5C[C@@](C)(C(=O)O)CC[C@]5(C)CC[C@@]4(C)[C@]3(C)CC[C@@H]12` the figure was 1.34% [at 42.5 µM]; with `CCCCN`, 3.8% [at 42.5 µM]; with `CCCCCCOc1ccc(O)cc1`, 0.936%. Same read-out and setting: with `CN(C)CCCN1c2ccccc2CCc2ccc(Cl)cc21` the figure was -11.9% [at 42.5 µM]; with `CC[C@]12CCCN3CCc4c(n(c5ccccc45)C(=O)C1)[C@@H]32`, 0.833% [at 42.5 µM]; with `CC(=O)OC(C)OC(C)=O`, -0.163%. Still for that read-out and setting: with `COc1ccc(-c2nc3ccc(C4=NNC(=O)CC4C)cc3[nH]2)cc1` (stereo not given) the figure was 1.58% [at 42.5 µM]. For the compound `C=C(C)C(=O)OCCO`, the “activity change, negative = inhibition” value is 2.28%. The same measure, in the same setting: with `N#Cc1ccccc1O` the figure was -7.12%. Same read-out and setting: with `CC(=O)OC(C)OC(=O)C(C)c1ccc(-c2ccccc2)c(F)c1` (stereo not given) the figure was -0.973% [at 42.5 µM]. Same read-out and setting: with `O=C(Cl)c1cc(C(=O)Cl)cc(C(=O)Cl)c1` the figure was 1.82%; with `Cc1cccc(C)c1NC(=O)C(C)N` (stereo not given), -7.85% [at 42.5 µM]; with `CCCCN(CCO)CCCC`, 0.0798%. `ClCCOCCOCCCl`: the “activity change, negative = inhibition” value was -11.7%. Still for that read-out and setting: with `Clc1nc2ccccc2nc1Cl` the figure was -2.99%; with `CCCCCC[C@@H](O)C/C=C\CCCCCCCC(=O)OC`, -7.49%; with `Nc1ccc(Oc2ccc(N)c(N)c2)cc1`, 5.37%. The same measure, in the same setting: with `CC(=O)Nc1ccc(OC(=O)c2ccccc2OC(C)=O)cc1` the figure was -9.19% [at 42.5 µM]. The same measure, in the same setting: with `CCN(CC)C(=O)c1ccc(O)c(OC)c1` the figure was 5.54% [at 42.5 µM]; with `CCOc1ccc(NC(C)=O)cc1N`, -22.4%. In the case of `CCN(Cc1cccnc1)C(=O)c1cccc(Cl)c1[C@]1(C)C(=O)N(Cc2ccc(OC)cc2OC)c2ccc(Cl)cc21`, the “activity change, negative = inhibition” value is -10.3%.

With `CCOc1ccc2nc3cc(N)ccc3c(N)c2c1`, the “activity change, negative = inhibition” value is 3.38% [at 42.5 µM]. For the compound `CC1=C(C=O)C(C)(C)CCC1`, the “activity change, negative = inhibition” value is -0.835%. Same read-out and setting: with `COc1ccc2cc(CCC(C)=O)ccc2c1` the figure was 1.94% [at 42.5 µM]; with `CCCCN(CCN(CCCC)C(=O)N1CCOCC1)C(=O)N1CCOCC1`, -4.23% [at 42.5 µM]. Still for that read-out and setting: with `CCCOC(=O)CCCCC(=O)OCCC` the figure was -0.589%; with `CCCCCCCCCCCCCCCC(=O)OC/C=C(C)/C=C/C=C(C)/C=C/C1=C(C)CCCC1(C)C`, -6.62%. Regarding `C[C@]12CCC(=O)C=C1[C@@H]1C[C@@H]1[C@H]1[C@@H]3[C@@H]4C[C@@H]4[C@@]4(CCC(=O)O4)[C@@]3(C)CC[C@@H]12`, the “activity change, negative = inhibition” value is -13.4% [at 42.5 µM]. On to `CC(CN)CC(C)(C)CCN` (stereo not given), for which the “activity change, negative = inhibition” value is -1.74% [at 240 µM]. For the compound `CN1[C@@H]2CC[C@@H]1CC(OC(=O)C(CO)c1ccccc1)C2` (stereo not given in full), the “activity change, negative = inhibition” value is 1.13% [at 42.5 µM]. Same read-out and setting: with `CC1(CO)CN(c2ccccc2)NC1=O` (stereo not given) the figure was -12.4%; with `N#Cc1ccc(C(c2ccc(C#N)cc2)n2cncn2)cc1`, -16.1% [at 42.5 µM]. On the same count and under the same terms, with `C=C1C(=C/C=C2\CCC[C@]3(C)[C@@H]([C@H](C)/C=C/[C@@H](O)C4CC4)CC[C@@H]23)C[C@@H](O)C[C@@H]1O` the figure was 5.54% [at 42.5 µM].

On to `NCCCN(CCO)CCO`, for which the Potency was 217 nM (active). Regarding `Cc1ccc([N+](=O)[O-])c(N)c1`, the “activity change, negative = inhibition” value is 0.436%. As for `Oc1ccc(Cc2ccccc2)cc1`, the “activity change, negative = inhibition” value is -17%. For the compound `O=C(O)[C@@H]1CSCN1`, the “activity change, negative = inhibition” value is 5.16% [at 42.5 µM]. On to `Oc1ccc2ccccc2c1`, for which the Potency entry was “inactive”.

Take `CC(=O)CCc1ccc(OC(C)=O)cc1`: the “activity change, negative = inhibition” value was -7.61%.

(Values after PubChem BioAssay (Tox21).)
